From PubChem
In the library only some 3.2% were active in any assay of this set; here they are far more common.
RGS12 GoLoco inh: blocks human Gai1 binding to RGS12 GoLoco peptide, red readout; Gai1:RGS12 GoLoco peptide FP, rhodamine, 10 min; P63096; AID 880; Potency, µM (series often up to 61.6 µM), actives largely listed as inhibitors; actives 0.44% (n = 230,000); active means well fitted inhibition curve with a large enough effect, not every such curve was filed as active; inactive means no such curve, though single readings can be large or run the other way; further: nearly all actives have a fitted effect of over 30% in size
TRb SRC2 PPI: inhibitors of human thyroid hormone receptor beta-SRC2 interaction | P10828 | TRbeta-SRC2 peptide binding, fluorescence polarization; receptor liganded with 1 µM T3 | Potency, µM (highest dose often 106 µM), most hits filed as inhibitors | actives 0.065% (n = 280,000) | AID 1469; further: nearly all actives have a fitted effect of over 50% in size
Target sequence (P10828 whole entry, looked up): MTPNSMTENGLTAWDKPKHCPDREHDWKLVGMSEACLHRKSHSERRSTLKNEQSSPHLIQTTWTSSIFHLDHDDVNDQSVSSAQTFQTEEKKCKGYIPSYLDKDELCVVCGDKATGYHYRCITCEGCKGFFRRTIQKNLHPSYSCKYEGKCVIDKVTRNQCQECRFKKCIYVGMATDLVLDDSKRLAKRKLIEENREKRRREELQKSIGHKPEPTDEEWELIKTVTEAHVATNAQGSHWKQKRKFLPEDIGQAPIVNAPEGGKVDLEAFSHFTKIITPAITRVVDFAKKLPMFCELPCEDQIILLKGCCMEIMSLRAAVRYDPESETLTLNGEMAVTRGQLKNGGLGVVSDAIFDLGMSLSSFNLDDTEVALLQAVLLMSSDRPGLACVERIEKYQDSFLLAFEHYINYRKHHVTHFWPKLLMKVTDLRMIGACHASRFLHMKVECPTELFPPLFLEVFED
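Quantitative HTS by FP: 0.6 uM TRb LBD, 20 nM labeled SRC2 20-mer, 1 uM T3, 5% DMSO; 5 hr ambient incubation; % activity per concentration and potencies from concentration series.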
TexasRed fluor: alters Texas Red total fluorescence, flagging assay interference | AID 1479 | actives 0.29% (n = 280,000) | TRb/SRC2 Texas Red total fluorescence interference | Potency, µM (highest dose often 106 µM); active means well fitted curve in either direction with a large enough effect; inconclusive means small, poorly fitted or top-dose-only effect
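Human TRβ ligand-binding domain (0.6 uM) and Texas Red SRC2 peptide (20 nM) in Tris buffer with 1 uM T3 and 5% DMSO were incubated with pinned compound for 5 hr at ambient temperature. Total fluorescence was computed as S + 2P (555/632 nm).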
Tau FP inhib: inhibitors of human tau fibril formation | actives 0.39% (n = 280,000) | K18 P301L tau heparin fibrillization, Alexa594 FP, 6 h | Potency, µM (doses to about 57.7 µM), actives largely listed as inhibitors | P10636 | AID 1468; further: nearly all actives have a fitted effect of over 55% in size
Target sequence (P10636 561-689 P618L limits assumed): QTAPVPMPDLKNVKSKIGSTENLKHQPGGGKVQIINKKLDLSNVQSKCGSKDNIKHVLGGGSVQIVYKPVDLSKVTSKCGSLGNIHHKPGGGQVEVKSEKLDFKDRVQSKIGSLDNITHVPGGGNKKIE
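FP of Alexa 594-tau after heparin (20 uM) induction. Substrate: human K18 P301L, 15 uM unlabeled, 0.24 uM labeled. Buffer 100 mM sodium acetate pH 7. 6 hr, 37 C.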
Tau fibril ThT: inhibitors of human tau fibril formation, thioflavin T binding; P10636; actives 2.1% (n = 270,000); Potency, µM (highest dose often 57.4 µM), actives largely listed as inhibitors; AID 1460; recombinant tau K18 P301L, heparin-induced fibrillization, ThT fluorescence; further: nearly all actives have a fitted effect of over 55% in size
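K18 P301L tau (15 uM + 0.24 uM Alexa 594-tagged), heparin 20 uM, NaOAc pH 7, 6 h 37 C; ThT 30 uM, 1 h RT, ex 450/em 510 nm.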
Tau fluor counter: counter-screen for tau fibril formation inhibitors; tau K18 P301L (four-repeat tau fragment) Alexa594 fluorescence, heparin fibrillization; Potency, µM (highest dose often 57.7 µM); actives 0.93% (n = 280,000); further: nearly all actives have a fitted effect of over 55% in size
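Human K18 P301L tau (15 uM unlabeled plus 0.24 uM Alexa 594-labeled, final) in 100 mM sodium acetate pH 7 was mixed with compound and 20 uM heparin and incubated 6 hr at 37 C.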
Numbers stand for hits; i = inactive; ? = inconclusive; nt = no result given; ! = not confirmed by another sample; [ ] = another dose, or the depositor's remark. Unless noted, the call rests on the fitted dose curve; in most records, active means well fitted curve in the direction sought with a large enough effect; inconclusive means small, poorly fitted or top-dose-only effect, or another doubt; inactive means no such curve, though single readings can be large; an effect the other way counts as inactive or inconclusive.

SMILES	RGS12 GoLoco inh	TRb SRC2 PPI	TexasRed fluor	Tau FP inhib	Tau fibril ThT	Tau fluor counter
COc1ccc(N=Cc2cc(Cc3ccccc3Cl)cc([N+](=O)[O-])c2O)cc1OC	i	i	i	?	10µM	i
Cc1cc2n(n1)C(c1c[nH]c3ccccc13)Nc1ccccc1-2 (stereo not drawn)	i	i	i	28µM	?	25µM[quencher]
Cc1ccc(-c2c(C)n3c4c(=O)n(C)c(=O)n(C)c4nc3n2-c2cccc(O)c2)cc1	nt	i	11.2µM[quencher]	i	?	?
O=C1c2cccc3c([N+](=O)[O-])c(O)cc(c23)C(=O)N1Nc1ccccc1	i	i	i	i	5µM	i
Cc1cc(N=Cc2c(O)ccc3ccccc23)no1	nt	50µM	?	?	22µM	?
CC[C@@H]1C(c2ccc(F)cc2)=NN(c2ccc(Br)cc2)[C@H]1C(=O)N1CCOC1=O	i	i	i	i	?	10µM[quencher]
O=C(Nc1ccc(Cl)cc1Cl)c1cc(S(=O)(=O)N2CCc3ccccc32)ccc1F	nt	i	i	i	i	i
CC1CCc2c(sc3nc(-c4cc5ccccc5oc4=O)nc(Cl)c23)C1 (stereo not drawn)	nt	i	32µM[quencher]	i	?	i
COc1ccc(/C=C/C(=O)c2ccncc2)c2ccccc12	i	i	i	?	16µM	i
O=C(c1cccc(F)c1)N1CCC2(CC1)CCN(c1ccccn1)CC2	i	nt	nt	nt	nt	nt
CCOC(=O)c1ccc(NC(=O)Nc2ccc3snnc3c2)cc1	nt	i	i	11.2µM	i	i
COc1ccc(NC(=O)c2c(NCc3cccs3)sc3c2CCCC3)cc1	nt	i	i	i	?	?
N#CCCCN1C(=O)C(=C(C#N)C#N)c2ccccc21	i	i	i	?	32µM	?
COc1ccc(OC)c(NC(=O)c2c(NCc3ccc(C)o3)sc3c2CCCCC3)c1	nt	i	i	?	25.1µM	?
COc1ccc(N2CCC(CNC(=O)Nc3cccc(OC)c3)C2)cc1 (stereo not drawn)	i	i	i	i	?	16µM[quencher]
CCC(C)Nc1nc(-c2cccc(OC)c2O)nc2ccccc12 (stereo not drawn)	i	i	i	?	?	16µM[quencher]
CCCCC(CC)C/C=C1\CC(C(=O)OCC)Oc2ccccc21 (stereo not drawn) (tested in a mixture with another compound)	i	i	i	i	i	?
Nc1ccc(-c2nc3ccc(-c4nc5ccc(N)cc5[nH]4)cc3[nH]2)cc1	i	i	44.7µM[quencher]	i	12.6µM	12.6µM[quencher]
Cc1cc2oc(C(=O)Nc3nc(-c4ccccc4)ns3)c(C)c2cc1Cl	nt	i	i	?	i	i
COc1ccc(-c2cc(-c3c(O)c(OC)c4occc4c3OC)[nH]n2)cc1OC	i	i	i	i	11.2µM	14.1µM[quencher]
CCCCNC(=O)Cn1ncc2c(C)n(Cc3cccc(Cl)c3)c(C)c2c1=O	nt	i	i	i	i	i
CC(C)CN(c1ccccc1)S(=O)(=O)c1nnc(NC(=O)C2CCCCC2)s1	nt	i	4.5µM[quencher]	i	?	i
Cc1ccccc1CNC(=O)CN1CCSc2ccccc21	nt	i	i	i	i	i
COC(=O)NC(c1ccccc1)C(C#N)C(=O)OC (stereo not drawn)	nt	i[11.2 µM]	i[11.2 µM]	i[11.6 µM]	i[11.5 µM]	i[11.6 µM]
O=C(NC(Cc1c[nH]c2ccccc12)C(=O)Nc1ccc(OC(F)(F)F)cc1)c1cccs1 (stereo not drawn)	i	i	i	?	i	7.94µM[quencher]
SMILES	RGS12 GoLoco inh	TRb SRC2 PPI	TexasRed fluor	Tau FP inhib	Tau fibril ThT	Tau fluor counter
COc1ccc(OCC(=O)Nc2nc(-c3ccc(Br)cc3)ns2)cc1	nt	i	i	?	i	i
Nc1c(N=Nc2ccc(-c3ccc(N=Nc4cc(S(=O)(=O)O)c5ccccc5c4N)cc3)cc2)cc(S(=O)(=O)O)c2ccccc12	i	?	?	i	1.12µM	i
COCCCn1c(=O)c2sccc2n2c(CCCC(=O)Nc3cccc(OC)c3)nnc12	nt	i	i	i	i	i
CC1(C)N=C(SCc2ccc(F)cc2)c2ccccc2N1	nt	i	i	i	?	11µM[quencher]
Cc1ccc(-n2nc3c(=O)n(CCCC(=O)NCCc4ccccc4Cl)nc(C)c3c2C)cc1	nt	i	i	i	i	i
COC(=O)/C=C1\OC(c2ccccc2)=CC1=O	i	i	i	i	25µM	i
C=CCSc1nc2sc3c(c2c(=O)n1CC)CCc1ccccc1-3	i	i	i	16µM	11µM	i
Nc1ccc(C(=O)O)c(O)c1 (tested in a mixture with another compound)	28µM	i	i	i	?	i
CCc1cc(-c2n[nH]c(C)c2-c2nc3ccccc3n2C)c(O)cc1O	i	i	i	i	i	i
CC1CCN(c2ccc(/C=N/n3nnnc3N)cc2[N+](=O)[O-])CC1	i	i	i	i	?	i
CCOC(=O)c1ccc(N2C(=O)c3[nH]nc(-c4ccc(OC)cc4)c3C2c2cccc(O)c2)cc1 (stereo not drawn)	nt	i	i	16µM	?	?
COc1ccccc1NS(=O)(=O)c1ccc(N/N=C/c2ccccc2OCC(=O)O)c([N+](=O)[O-])c1	i	i	i	i	10µM	?
Cc1ccc(-c2ccc(/C=C3\C(=O)ON=C3c3ccccc3)o2)c([N+](=O)[O-])c1	i	i	i	i	16µM	?
CCOCCn1ccc2c(OCC(=O)Nc3cccc(F)c3)cccc2c1=O	nt	i	i	i	i	i
O=C(Nc1ccc(F)cc1)Nc1ccc(N2CCCC2)c(S(=O)(=O)Nc2ccccc2Cl)c1	i	i	i	?	i	2.8µM[quencher]
O=C(Nc1ccc(Br)cc1)c1ccc(F)c(S(=O)(=O)NC2CCCCCC2)c1	nt	i	i	?	i	?
O=C1c2ccccc2C(=O)N1Nc1ccccc1	i	i	i	i	i	i
COC(=O)c1ccc(C#CC(NP(=O)(c2ccccc2)c2ccccc2)c2ccccc2)cc1 (stereo not drawn)	i	i	i	i	i	i
O=C(N/N=C\c1cccc([N+](=O)[O-])c1O)C1COc2ccccc2O1 (stereo not drawn)	i	i	i	i	7.94µM	i
CCC(CNc1cc(OC)cc2cccnc12)NC1CCCCC1 (stereo not drawn)	28.2µM	?	i	i	?	i
O=C(NNC(=O)c1cc2cc(Br)ccc2oc1=O)c1ccc(O)cc1O	i	i	i	i	8.9µM	?
CCOc1ccccc1NC(=O)c1cnc(N2CCOCC2)c2ccccc12	nt	i	i	i	i	i
N#Cc1cccc(-c2nc3cnc(N4CCOCC4)nc3n(C3CC3)c2=O)c1	3.2µM	nt	nt	nt	nt	nt
CCc1ccc(NC(=O)c2ccc(F)c(S(=O)(=O)NCc3ccc(Cl)c(Cl)c3)c2)cc1	nt	i	i	?	i	i
N#C/C(=C\c1c[nH]c2ccccc12)C(=O)c1ccc(O)c(O)c1	i	i	i	i	10µM	15.8µM[quencher]
O=C(CC1Nc2cccc3cccc(c23)NC1=O)Nc1ccc(F)cc1 (stereo not drawn)	i	i	i	i	?	8.9µM![quencher]
Cc1ccc(C)c(NC(=O)CN(C)S(=O)(=O)c2cccc3nsnc23)c1	nt	i	i	i	i	i
O=C(Nc1ccc2snnc2c1)Nc1cccc2ccccc12	i	i	i	25.1µM	i	7.94µM[quencher]
